The list is not random: actives were taken first. Their share in the collection is about 1.6%.
KCNQ2 inh = rat KCNQ2 potassium channel inhibitors, primary screen, cell-based, CHO-K1, FluxOR thallium flux, B-score; 20 min; stronger effect = lower value; B-score at 10 µM; hit rate 1.1% among 310,000; AID 2156, 2009;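 active means fluorescence ratio B-score at most minus 3 library SDs, with starting brightness B-score within 2 library SDs, cut at about -5.5 in these data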
KCNQ2 enhance = potentiators of rat KCNQ2 potassium channel; B-score at 10 µM; hit rate 0.54% among 310,000; CHO-K1 KCNQ2, FluxOR thallium flux fluorescence; stronger effect = higher value;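 active means fluorescence ratio B-score at least 3 SD of library B-scores, with initial fluorescence B-score within 3 of them, cut at about 5.3 in these data; same plate scores as AID 2156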;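 further: B-score of peak minus minimum over baseline fluorescence ratio after K+ and Tl+ stimulus; positive B-score means potentiation of KCNQ2 with more thallium influx and brighter signal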
Kir21 conf inh = mouse Kir2.1 channel blockers, retest, confirmation, cell-based, FluxOR thallium flux, duplicate; shares compounds with KCNQ2 enhance; Kir2.1-expressing cells, FluxOR thallium flux fluorescence; stronger effect = lower value; Tl flux remaining, % of negative control (stronger effect = lower value), % at 10 µM; hit rate 41% among 2,300; AID 2032, 2009;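 active means Primary-screen hit whose thallium flux fell at least 3 control SD below untreated wells in both duplicates, with normal baseline fluorescence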;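 further: 0% = blank wells without stimulus and 100% = stimulated no-compound controls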
HEK293 ctr = counter-screen for Kir2.1 inhibitors: effect in parental HEK293 cells; shares compounds with KCNQ2 enhance; FluxOR thallium flux fluorescence; 0% = unstimulated blank wells; FluxOR signal as % of negative control (100 = no effect), % at 10 µM; hit rate 19% among 2,300;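 active means dye signal at least 3 control SD above or below untreated wells in both duplicates, raw fluorescence within 3, either direction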;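 further: percent is based on the flux ratio of peak minus minimum fluorescence over baseline F0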
CHO-K1 Tl ctr = nonspecific thallium flux increase in parental CHO-K1, confirmation, counter-screen for KCNQ2 potentiator project, cell-based, FluxOR thallium flux, duplicate; activity increase over 3SD of controls, % at 10 µM; parental CHO-K1 cells, FluxOR thallium flux fluorescence; zero = vehicle mean+3SD, 100% = vehicle-minus-blank window; shares compounds with KCNQ2 enhance; AID 2282, 2010; hit rate 43% among 1,200;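 active means signal rise of at least 3 SD above the untreated control mean, in both duplicate wells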;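 further: counter screen of KCNQ2 potentiator hits so any rise reflects channel-independent effects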
KCNQ1 pot spec = human KCNQ1 channel potentiation off-target, confirmation, selectivity assay for KCNQ2 potentiator project, cell-based, CHO, FluxOR thallium flux. shares compounds with KCNQ2 enhance. CHO KCNQ1 stable, FluxOR thallium flux fluorescence; beyond 3SD, as % of vehicle-control signal. activation over 3SD threshold, % at 10 µM. hit rate 28% among 1,200. AID 2283, 2010;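 active means fluorescence ratio rise of at least 3 SD of vehicle wells above their mean, in both replicate wells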;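 further: 0% = vehicle mean plus 3 SD and 100% = vehicle minus unstimulated blank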
Target sequence (P51787 whole entry, looked up): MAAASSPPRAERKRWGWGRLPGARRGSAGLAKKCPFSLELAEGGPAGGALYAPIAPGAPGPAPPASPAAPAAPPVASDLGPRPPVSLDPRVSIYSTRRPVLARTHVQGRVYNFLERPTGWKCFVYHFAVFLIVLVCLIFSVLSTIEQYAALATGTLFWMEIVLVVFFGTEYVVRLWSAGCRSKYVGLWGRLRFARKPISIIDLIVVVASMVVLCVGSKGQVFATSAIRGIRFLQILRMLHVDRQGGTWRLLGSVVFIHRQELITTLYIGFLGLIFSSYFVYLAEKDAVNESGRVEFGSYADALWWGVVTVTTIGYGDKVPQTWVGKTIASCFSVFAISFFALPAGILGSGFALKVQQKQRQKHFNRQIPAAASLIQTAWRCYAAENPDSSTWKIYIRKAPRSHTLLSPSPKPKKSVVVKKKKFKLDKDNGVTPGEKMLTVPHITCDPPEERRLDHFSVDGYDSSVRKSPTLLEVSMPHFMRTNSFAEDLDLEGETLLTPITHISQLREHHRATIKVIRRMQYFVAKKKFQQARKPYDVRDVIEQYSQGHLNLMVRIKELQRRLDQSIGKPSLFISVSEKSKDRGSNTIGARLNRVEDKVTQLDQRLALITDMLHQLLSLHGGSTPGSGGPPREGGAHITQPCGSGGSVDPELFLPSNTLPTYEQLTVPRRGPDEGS
KCNQ2 pot conf = rat KCNQ2 channel potentiators, confirmation, cell-based, CHO, FluxOR thallium flux, duplicate. shares compounds with KCNQ2 enhance. CHO-KCNQ2 cells, FluxOR thallium flux fluorescence. potentiation, less the hit threshold, % at 10 µM. hit rate 68% among 1,200. AID 2287, 2010;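 active means fluorescence ratio rising 3 SD or more over the vehicle control mean in both replicates, plus primary screen hit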;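 further: peak minus minimum thallium fluorescence divided by baseline after K/Tl stimulus; 0% = vehicle mean plus 3 SD and 100% = vehicle minus unstimulated blank difference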
Kir2-1 sel = mouse Kir2.1 channel activation off-target, confirmation, selectivity assay for KCNQ2 potentiator project, cell-based, HEK293, FluxOR thallium flux. shares compounds with KCNQ2 enhance. HEK293 Kir2.1, FluxOR thallium flux fluorescence. activity over 3SD threshold, % at 10 µM. hit rate 2% among 1,200;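 active means fluorescence ratio rise of at least 3 SD above the vehicle-control mean, seen in both replicates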;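 further: 0% = vehicle mean plus 3 SD and 100% = vehicle minus no-stimulus blank window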
KCNQ2 W236L MoA = potentiators of retigabine-insensitive KCNQ2 W236L, mechanism study for KCNQ2 potentiator project, cell-based, rat KCNQ2 W236L, CHO, automated patch clamp | hit rate 10% among 940 | automated patch clamp current | current increase over 3SD of negative controls (%), stronger effect = higher value, % at 25 µM | shares compounds with KCNQ2 enhance;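 active means current increase at least 3 SD of the untreated controls above them in both duplicate recordings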
An asterisk follows results filed as active; i = inactive; x = no result given.

SMILES	KCNQ2 inh	KCNQ2 enhance	Kir21 conf inh	HEK293 ctr	others
CN(C)S(=O)(=O)Nc1cccc(NC(=O)CC23CC4CC(CC(C4)C2)C3)c1	i	7.8*	i	i	CHO-K1 Tl ctr=7.1*;KCNQ1 pot spec=6.3*;KCNQ2 pot conf=-7;Kir2-1 sel=-30;KCNQ2 W236L MoA=i
COc1ccc(S(=O)(=O)CCC(=O)N2CCN(c3ccc(C(C)=O)cc3)CC2)cc1	i	0.29	x	x
Cc1cccc2c(C(=O)O)cc(-c3cccnc3)nc12	i	0.01	x	x
CNC(=O)c1nnsc1S(=O)c1ccc(Cl)cc1 (centres undefined)	i	x	66%*	65%*
Cc1nc2c(C)cccn2c(=O)c1NC(=O)c1ccc2c(c1)OCO2	i	0.25	x	x
COc1ccccc1/C=C\C(=O)NCC(=O)N/N=C(/C)c1cccc([N+](=O)[O-])c1	i	x	x	x
CC(C)CN(C(=O)C1CSC2(C)CCC(=O)N12)c1c(N)n(Cc2ccccc2)c(=O)[nH]c1=O (centres undefined)	i	1.3	x	x
CCN(CC)CCNC(=O)C1(O)c2cc(Br)ccc2NC(=O)N1c1ccccc1 (centres undefined)	i	x	x	x
COc1ccc(N(C)C(=O)c2ccc(NC(=O)CCS(=O)(=O)c3cccs3)cc2)cc1	i	0.1	x	x
Cc1ccc(C(=O)NC(=S)N(C)C2CCCCC2)cc1	i	5.7*	i	212%*	CHO-K1 Tl ctr=-37;KCNQ1 pot spec=18*;KCNQ2 pot conf=31*;Kir2-1 sel=-20;KCNQ2 W236L MoA=i
O=C(O)CC(C(=O)O)c1ccc(OCCCCOc2ccc(C(CC(=O)O)C(=O)O)cc2)cc1 (centres undefined)	i	1.1	x	x
O=C(/C=C/c1cccc(Br)c1)NC1CCN(Cc2ccccc2)CC1	i	x	39%*	i
O=c1cc(N2CCCCC2)c(-c2ccccc2)nn1Cc1ccccc1Cl	i	x	x	x
O=C(O)CCCNC(=O)Nc1ccccc1	i	0.71	x	x
CC(C)(C)C1COc2ccccc2N1C(=O)c1cccc(Cl)c1 (centres undefined)	i	0.65	x	x
O=C1NC2(CCCCCC2)C(=O)N1Cc1ccccc1	i	5.6*	i	i	CHO-K1 Tl ctr=-14;KCNQ1 pot spec=-6;KCNQ2 pot conf=-1;Kir2-1 sel=-41
CCSC1=C(C#N)C(c2ccc(C)o2)CC(=O)N1 (centres undefined)	i	x	x	x
N/C(=N\OC(=O)CC1CCCCC1)c1ccc([N+](=O)[O-])cc1	i	x	x	x
COc1ccc(CCNC(=O)CSc2nc(-c3ccco3)cc(C(F)(F)F)n2)cc1OC	i	0.16	x	x
O=C(CCNC(=O)c1ccc(Br)cc1)Nc1ccccc1N1CCCC1	i	x	x	x
NC(=O)c1cc(-c2ccccc2)sc1NC(=O)CN1CCCCC1	i	1.6	x	x
COc1cc(NC(=O)CSc2ncnc3sc4c(c23)CCC(C)C4)c(C(=O)O)cc1OC (centres undefined)	i	19*	i	417%*	CHO-K1 Tl ctr=-7;KCNQ1 pot spec=36*;KCNQ2 pot conf=94*;Kir2-1 sel=-5;KCNQ2 W236L MoA=i
Cc1cn2c(nc1=O)OC1CC2OC1CO (centres undefined)	i	0.11	x	x
O=C(CSc1nnc(CNC(=O)c2ccccc2F)o1)NC1CCCC1	i	x	x	x
CCC(C)n1c(NC(=O)c2ccccc2)c(C#N)c2nc3ccccc3nc21 (centres undefined)	i	x	x	x
SMILES	KCNQ2 inh	KCNQ2 enhance	Kir21 conf inh	HEK293 ctr	others
Cc1cc(C)c(NC(=O)C(C)c2cccc(C(=O)c3ccccc3)c2)c(C)c1 (centres undefined)	i	23*	i	i	CHO-K1 Tl ctr=54*;KCNQ1 pot spec=-9;KCNQ2 pot conf=54*;Kir2-1 sel=-31;KCNQ2 W236L MoA=i
CC(Cl)C(=O)Nc1ncc(C(F)(F)F)cc1Cl (centres undefined)	i	0.2	x	x
CCCCc1nc(SCC(=O)N2CCCC2)c2c(=O)n(C)c(=O)n(C)c2n1	i	8.2*	i	i	CHO-K1 Tl ctr=-22;KCNQ1 pot spec=-11;KCNQ2 pot conf=38*;Kir2-1 sel=-34;KCNQ2 W236L MoA=i
O=C(COC(=O)c1ccc([N+](=O)[O-])o1)Nc1cccc(S(=O)(=O)N2CCCCC2)c1	i	0.25	x	x
OC(COc1ccc2cc(Br)ccc2c1)CN1CCN(c2ccccn2)CC1 (centres undefined)	i	7.4*	i	i	CHO-K1 Tl ctr=-7;KCNQ1 pot spec=14*;KCNQ2 pot conf=-11;Kir2-1 sel=-11
C=CCOc1ccc(/C=C2\SC(=S)N(NS(=O)(=O)c3ccc(C)cc3)C2=O)cc1	i	7.7*	i	158%*	CHO-K1 Tl ctr=17*;KCNQ1 pot spec=-21;KCNQ2 pot conf=17*;Kir2-1 sel=-36;KCNQ2 W236L MoA=i
CCOC(=O)N1CCN(CCC(=O)Nc2cccc(C)c2)CC1	i	x	x	x
Cc1cccnc1NC(=O)c1ccc(COc2ccccc2)o1	i	x	x	x
Cc1ccc(C(=O)NNC(=S)NC(=O)c2ccccc2)cc1	i	1.1	i	i
COc1cccc(CNC(=O)Cc2nc3nc(C)cc(C)n3n2)c1	i	0.81	x	x
Cc1ccccc1NC(=O)CN1CCc2ccccc2C1	i	x	x	x
CC1CCN(CCCNC(=O)c2ccc(CSCc3cccc(Cl)c3)o2)CC1	i	x	37%*	i
Cn1c(NC(=O)c2cc(-c3ccc4c(c3)OCO4)nc3ccccc23)cc(=O)n(C)c1=O	i	x	x	x
CC(=O)/C(C#N)=C1\NC(=O)C(Cc2ccc(C)c(C)c2)S1 (centres undefined)	i	7.2*	i	i	CHO-K1 Tl ctr=3.5*;KCNQ1 pot spec=-20;KCNQ2 pot conf=-86;Kir2-1 sel=-29
O=C(N/N=C/c1ccco1)c1cc(-c2ccc3ccccc3c2)n[nH]1	i	9.2*	i	i	CHO-K1 Tl ctr=54*;KCNQ1 pot spec=-13;KCNQ2 pot conf=32*;Kir2-1 sel=-27;KCNQ2 W236L MoA=i
CCOC(=O)N1CCN(C(=O)c2ccc3c(=O)n(CCC4=CCCCC4)c(=S)[nH]c3c2)CC1	i	0.45	x	x
CN(C)NC(=O)C12CCC(C)(C(=O)O1)C2(C)C (centres undefined)	i	1.2	x	x
Cn1c(=O)c2c(SCC(=O)Nc3nccs3)nc(C3CC3)nc2n(C)c1=O	i	0.34	x	x

Screening data from PubChem.
